Molecules are shown by their SMILES. “And” between values parts separate entries of the source, which are not always exact repeats. Identical values can stand only once. Some compounds were tested as several samples or in several runs, with calls that do not always agree. The source made the active and inactive calls. How the source made its calls: active means hit-call score of the fitted dose curve at least 0.9, where 1 is the maximum; inactive means score below 0.9.

The AC50 is the concentration giving half of the maximal activity seen.

Read-out in assay [1]: Thrombomodulin, THBD (gene 7056)
Briefly: BSK_3C_Thrombomodulin: BioMAP Diversity Plus: 3C Assay for Thrombomodulin Biomarker Activity (AID 2283029). The following applies: primary human endothelial cells (HUVEC); actives raise or lower the signal. In outline:
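HUVEC, 3C conditions; compound 24 h; thrombomodulin by ELISA; bidirectional curve fit vs DMSO baseline; parallel SRB total-protein staining for cytotoxicity.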

Read-out in assay [2]: Urokinase-type plasminogen activator receptor (uPAR), PLAUR (gene 5329)
Briefly: BSK_4H_uPAR: BioMAP Diversity Plus: 4H Assay for Urokinase-type plasminogen activator receptor (uPAR) Biomarker Activity (AID 2283030). The settings on record: primary human endothelial cells (HUVEC); actives raise or lower the signal. In outline:
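uPAR level read by ELISA on HUVEC cultures (BioMAP 4H) 24 h post-dosing, analyzed for gain or loss relative to DMSO. Parallel SRB staining assessed overt cytotoxicity.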

Read-out in assay [3]: Vascular endothelial growth factor receptor 2 (Homo sapiens) (UniProt P35968)
Briefly: BSK_4H_VEGFRII: BioMAP Diversity Plus: 4H Assay for Vascular endothelial growth factor receptor 2 (VEGFR2) Biomarker Activity (AID 2283031). The settings on record: primary human endothelial cells (HUVEC); actives raise or lower the signal. In outline:
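Measured by ELISA after 24 h of compound treatment: VEGFR2 on primary human umbilical vein endothelial cells, fitted in both directions relative to DMSO. Parallel cultures received SRB staining (560 nm) for overt cytotoxicity.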

Read-out in assay [4]: Human Leukocyte Antigen - DR isotype (HLADR), HLA-DRA (gene 3122)
The assay can be described thus: BSK_BE3C_HLADR: BioMAP Diversity Plus: BE3C Assay for Human Leukocyte Antigen - DR isotype (HLADR) Biomarker Activity (AID 2283032). The settings on record: primary human bronchial epithelial cells; actives raise or lower the signal. In outline: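 Primary human bronchial epithelial cells (BE3C); 24 h chemical exposure; HLA-DR by ELISA; bidirectional curve fit vs DMSO baseline.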

Read-out in assay [5]: Vascular cell adhesion molecule 1 (VCAM1), VCAM1 (gene 7412)
Briefly: BSK_4H_VCAM1: BioMAP Diversity Plus: 4H Assay for Vascular cell adhesion molecule 1 (VCAM1) Biomarker Activity (AID 2283033).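 On outcome: cell-surface VCAM-1 protein measured by ELISA.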 The following applies: primary human endothelial cells (HUVEC); actives raise or lower the signal. In outline:
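HUVEC, 24 h post-dose; VCAM-1 by ELISA. Bidirectional curve fit vs DMSO baseline. Parallel SRB total-protein stain (0.1% SRB after 10% TCA fixation, 560 nm) for cytotoxicity.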

Read-out in assay [6]: Interferon-gamma inducible Protein 10 (IP10), CXCL10 (gene 3627)
The assay can be described thus: BSK_BE3C_IP10: BioMAP Diversity Plus: BE3C Assay for Interferon-gamma inducible Protein 10 (IP10) Biomarker Activity (AID 2283034). The following applies: primary human bronchial epithelial cells; actives raise or lower the signal. In outline:
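ELISA readout of IP-10 in BE3C system: primary human bronchial epithelial cells, 24 h post-dosing; bidirectional curve fit vs DMSO baseline.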

Read-out in assay [7]: Monokine induced gamma interferon (MIG), CXCL9 (gene 4283)
Briefly: BSK_BE3C_MIG: BioMAP Diversity Plus: BE3C Assay for Monokine induced gamma interferon (MIG) Biomarker Activity (AID 2283035).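 On outcome: MIG protein measured by ELISA in BE3C cultures after 24 h of dosing.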 The settings on record: primary human bronchial epithelial cells; actives raise or lower the signal. In outline: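 hu bronchial epithelial 1° cells, 24 h cpd; MIG by ELISA; bidirectional fit, DMSO = baseline.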

Read-out in assay [8]: Transforming growth factor beta 1 (TGFb1), TGFB1 (gene 7040)
Briefly: BSK_BE3C_TGFb1: BioMAP Diversity Plus: BE3C Assay for Transforming growth factor beta 1 (TGFb1) Biomarker Activity (AID 2283036;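 on outcome: TGF-b1 protein level measured by ELISA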). The settings on record: primary human bronchial epithelial cells; actives raise or lower the signal. In outline: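 Read-out: ELISA for TGF-b1 in primary human bronchial epithelial cultures, 24 h post-dose. Bidirectional curve fitting vs DMSO control; gain or loss of signal both scored.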

Read-out in assay [9]: Plasminogen activator inhibitor-1 (PAI1), SERPINE1 (gene 5054)
Briefly: BSK_BE3C_PAI1: BioMAP Diversity Plus: BE3C Assay for Plasminogen activator inhibitor-1 (PAI1) Biomarker Activity (AID 2283037). The following applies: primary human bronchial epithelial cells; actives raise or lower the signal. In outline:
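ELISA read-out of PAI-1 from human bronchial epithelial primary cells, 24 h post-dosing; bidirectional curve fit vs DMSO baseline, gain or loss of signal scored.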

Read-out in assay [10]: urokinase plasminogen activator (uPA), PLAU (gene 5328)
The assay can be described thus: BSK_BE3C_uPA: BioMAP Diversity Plus: BE3C Assay for urokinase plasminogen activator (uPA) Biomarker Activity (AID 2283038).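 On outcome: uPA protein level quantified by ELISA in cell cultures; uPA read one day after compound addition.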 The settings on record: primary human bronchial epithelial cells; actives raise or lower the signal. In outline:
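ELISA for uPA on human primary bronchial epithelial cultures 24 h post-treatment, gain or loss against DMSO. Parallel SRB staining (0.1% after 10% TCA fixation, 560 nm) assessed overt cytotoxicity.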

Read-out in assay [11]: Urokinase-type plasminogen activator receptor (uPAR), PLAUR (gene 5329)
The assay can be described thus: BSK_BE3C_uPAR: BioMAP Diversity Plus: BE3C Assay for Urokinase-type plasminogen activator receptor (uPAR) Biomarker Activity (AID 2283039).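 On outcome: uPAR protein level measured by ELISA on the cells; cells exposed to compound for one day before measurement.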 The following applies: primary human bronchial epithelial cells; actives raise or lower the signal. In outline:
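ELISA readout of uPAR on human lung primary bronchial epithelial cells, 24 h post-dosing. Bidirectional curve fit relative to DMSO vehicle baseline; gain or loss of signal both scored.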

Read-out in assay [12]: Interleukin-6 (IL6), IL6 (gene 3569)
Briefly: BSK_CASM3C_IL6: BioMAP Diversity Plus: CASM3C Assay for Interleukin-6 (IL6) Biomarker Activity for (AID 2283040). The following applies: primary human coronary artery smooth muscle cells; actives raise or lower the signal.

Read-out in assay [13]: Tissue plasminogen activator (tPA), PLAT (gene 5327)
The assay can be described thus: BSK_BE3C_tPA: BioMAP Diversity Plus: BE3C Assay for Tissue plasminogen activator (tPA) Biomarker Activity (AID 2283041).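 On outcome: tPA level quantified by ELISA one day after compound addition.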 The settings on record: primary human bronchial epithelial cells; actives raise or lower the signal. In outline:
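ELISA read-out of tPA on human primary bronchial epithelial cells, 24 h post-dosing; bidirectional fit vs DMSO negative control/baseline.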

Read-out in assay [14]: Interleukin-8 (IL8), CXCL8 (gene 3576)
The assay can be described thus: BSK_CASM3C_IL8: BioMAP Diversity Plus: CASM3C Assay for Interleukin-8 (IL8) Biomarker Activity (AID 2283042).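 Further: IL-8 protein level quantified by ELISA.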 The following applies: primary human coronary artery smooth muscle cells; actives raise or lower the signal.

Read-out in assay [15]: Human Leukocyte Antigen - DR isotype (HLADR), HLA-DRA (gene 3122)
The assay can be described thus: BSK_CASM3C_HLADR: BioMAP Diversity Plus: CASM3C Assay for Human Leukocyte Antigen - DR isotype (HLADR) Biomarker Activity (AID 2283043).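 Further: cell-surface HLA-DR protein level quantified by ELISA.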 The following applies: primary human coronary artery smooth muscle cells; actives raise or lower the signal.

Read-out in assay [16]: Macrophage colony-stimulating factor (MCSF), CSF1 (gene 1435)
The assay can be described thus: BSK_CASM3C_MCSF: BioMAP Diversity Plus: CASM3C Assay for Macrophage colony-stimulating factor (MCSF) Biomarker Activity (AID 2283044).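 Further: M-CSF protein amount quantified by ELISA after 24 h exposure.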 The following applies: primary human coronary artery smooth muscle cells; actives raise or lower the signal.

Read-out in assay [17]: Low-density lipoprotein receptor (LDLR), LDLR (gene 3949)
Briefly: BSK_CASM3C_LDLR: BioMAP Diversity Plus: CASM3C Assay for Low-density lipoprotein receptor (LDLR) Biomarker Activity (AID 2283045).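 Further: LDLR protein level on the cell surface quantified by ELISA.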 The following applies: primary human coronary artery smooth muscle cells; actives raise or lower the signal.

Read-out in assay [18]: Monocyte Chemoattractant Protein-1 (MCP1), CCL2 (gene 6347)
Briefly: BSK_CASM3C_MCP1: BioMAP Diversity Plus: CASM3C Assay for Monocyte Chemoattractant Protein-1 (MCP1) Biomarker Activity (AID 2283046).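 Further: MCP-1 level quantified by ELISA 24 h after dosing.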 The following applies: primary human coronary artery smooth muscle cells; actives raise or lower the signal.

Assay [19] can be described thus: BSK_CASM3C_Proliferation: Cell Proliferation Assessment in the BioMAP Diversity Plus: CASM3C Assay (AID 2283047).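 Further: sulforhodamine B total protein stain as relative cell number at 560 nm; sub-confluent cells exposed 48 h before staining; fitted both ways against DMSO so gain or loss of cell number.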 The following applies: primary human coronary artery smooth muscle cells.
Read-out in assay [20]: Monokine induced gamma interferon (MIG), CXCL9 (gene 4283)
The assay can be described thus: BSK_CASM3C_MIG: BioMAP Diversity Plus: CASM3C Assay for Monokine induced gamma interferon (MIG) Biomarker Activity (AID 2283048).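 Further: MIG protein level measured by ELISA.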 The settings on record: primary human coronary artery smooth muscle cells; actives raise or lower the signal.

For `O=C(O)C(F)(F)C(F)(F)C(F)(F)C(F)(F)C(F)(F)C(F)(F)C(F)(F)C(F)(F)C(F)(F)C(F)(F)F`, the AC50 in assay [1] was 5.29 µM (active); in assay [2], 32.1 µM (active); in [4], 9.29 µM (active) and 4.71 µM (active) and 4.92 µM (active); in assay [5], 33.2 µM (active); in assay [6], 8.5 µM (active) and 2.27 µM (active) and 2.29 µM (active); in assay [7] it was 13.8 µM (active) and 5.09 µM (active) and 5.56 µM (active). Moreover, the AC50 is 8.28 µM (active) in assay [8]; 12.3 µM (active) and 2.33 µM (active) and 1.73 µM (active) in assay [9]; 11.6 µM (active) and 6.21 µM (active) and 5.27 µM (active) in assay [10]; 26 µM (active) and 5.6 µM (active) and 5.59 µM (active) in assay [11]; 7.65 µM (active) and 5.33 µM (active) in assay [13]; 19.1 µM (active) in assay [15]. For the same compound, the result in assay [1], in assay [2], in assay [3], in assay [5], in assay [12] and in assay [13] was inactive. In addition, the outcome in [14], in [15], in assay [16], in assay [17], in assay [18] and in assay [19] was inactive. In addition, the outcome in assay [20] was inactive.

Take `CCOP(=S)(OCC)SCCS(=O)(=O)CC`: the result in assay [1], in [2], in [3], in [4], in [5] and in assay [7] was inactive. For the same compound, the result in assay [8], in assay [9], in assay [10], in [11], in assay [12] and in assay [13] was inactive. The outcome in assay [14], in assay [15], in assay [16], in [17], in [18] and in assay [19] was inactive. Further, in assay [20], the outcome was inactive.

On to `CC1(C)Cc2cccc(O)c2O1`, for which the outcome in [1], in assay [2], in assay [3], in assay [4], in [5] and in assay [7] was inactive. Also, the result in assay [8], in assay [9], in assay [10], in [11], in assay [12] and in [13] was inactive. For the same compound, the outcome in assay [14], in assay [15], in assay [16], in [17], in assay [18] and in assay [19] was inactive. In assay [20], the result was inactive.

Regarding `CCNc1nc(NC(C)(C)C)nc(SC)n1`, the outcome in assay [1], in assay [2], in [4], in assay [5], in [7] and in [8] was inactive. Further, the outcome in assay [9], in assay [10], in assay [11], in assay [12], in assay [13] and in assay [14] was inactive. Also, the result in assay [15], in [16], in [17], in [18], in assay [19] and in [20] was inactive.

`Nc1cccc2ccccc12`: the result in [1], in [2], in assay [4], in assay [5], in assay [7] and in assay [8] was inactive. Further, the outcome in assay [9], in assay [10], in assay [11], in assay [12], in assay [13] and in [14] was inactive. The outcome in assay [15], in assay [16], in [18], in [19] and in assay [20] was inactive. Moreover, the AC50 in [17] is 12.6 µM (active).

`BrCCBr`: the result in assay [1], in assay [2], in assay [3], in assay [4], in [5] and in [7] was inactive. The result in assay [8], in assay [9], in [10], in [11], in assay [12] and in assay [13] was inactive. Also, the result in assay [14], in assay [15], in [16], in assay [17], in assay [18] and in assay [20] was inactive. For the same compound, the AC50 in assay [19] is 0.197 µM (active).

The record behind these values is PubChem BioAssay (EPA / NIEHS).
